# Results from PMC7862700, “An all-to-all approach to the identification of sequence-specific readers for epigenetic DNA modifications on cytosine”.
# Experiments:
# Assay in all cases: DAPPL (digital affinity profiling via proximity ligation, sequencing); 10 mM Tris-HCl pH 7.5, 50 mM NaCl, 1 mM DTT, 4% glycerol, room temperature, 30 min; GST-TFs on glutathione beads, 16-mer random dsDNA library, 0.1% formaldehyde crosslink after washing; high values mean tight binding
# Conditions in all cases: protein: recombinant; tags: N-terminal GST; dsDNA, one strand shown
# GABPA = target: T1, GABPA (Homo sapiens, UniProt Q06546 1-454)
# T1 sequence: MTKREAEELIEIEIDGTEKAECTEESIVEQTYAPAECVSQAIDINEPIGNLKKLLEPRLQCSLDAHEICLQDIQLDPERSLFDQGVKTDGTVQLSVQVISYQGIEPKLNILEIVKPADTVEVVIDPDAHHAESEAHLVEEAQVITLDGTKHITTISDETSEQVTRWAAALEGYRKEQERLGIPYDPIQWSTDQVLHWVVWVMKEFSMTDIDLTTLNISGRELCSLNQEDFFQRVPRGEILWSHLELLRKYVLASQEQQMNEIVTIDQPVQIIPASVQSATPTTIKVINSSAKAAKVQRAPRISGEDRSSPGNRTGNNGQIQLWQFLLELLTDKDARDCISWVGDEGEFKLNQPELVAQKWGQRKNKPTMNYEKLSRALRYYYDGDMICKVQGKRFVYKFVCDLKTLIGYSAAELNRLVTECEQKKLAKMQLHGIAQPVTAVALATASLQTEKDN
# Procedure, shortened: (§1)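 Pools were built from human transcription factors expressed in yeast as GST fusions, captured on glutathione beads and DNA-barcoded, along with a tag-only sample. Incubation with 200 nmole of a 16-mer random double-stranded DNA library lasted 30 min at room temperature in Tris/NaCl/DTT/glycerol buffer, and was followed by washing, 0.1% formaldehyde crosslinking, proximity ligation, PCR amplification and Illumina NextSeq500 sequencing. Binding signal is the quotient of each hexamer's read frequency for a factor and its frequency for the tag-only sample.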
# EHF = target: T2, EHF (Homo sapiens, UniProt Q9NZC4 1-300)
# T2 sequence: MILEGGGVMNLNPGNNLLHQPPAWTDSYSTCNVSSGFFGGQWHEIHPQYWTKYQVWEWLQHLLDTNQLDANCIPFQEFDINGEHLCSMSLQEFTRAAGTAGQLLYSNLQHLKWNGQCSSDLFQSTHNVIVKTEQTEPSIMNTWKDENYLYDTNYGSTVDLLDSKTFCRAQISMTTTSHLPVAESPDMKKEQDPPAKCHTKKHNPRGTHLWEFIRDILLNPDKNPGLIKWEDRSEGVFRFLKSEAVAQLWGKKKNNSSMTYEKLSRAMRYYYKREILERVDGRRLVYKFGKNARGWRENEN
# Procedure, shortened: as §1
# SPI1 = SPI1 (Homo sapiens, UniProt P17947 1-270)
# Procedure, shortened: as §1
# ETV5 = ETV5 (Homo sapiens, UniProt P41161 1-510)
# Sequence of ETV5 (P41161 whole entry): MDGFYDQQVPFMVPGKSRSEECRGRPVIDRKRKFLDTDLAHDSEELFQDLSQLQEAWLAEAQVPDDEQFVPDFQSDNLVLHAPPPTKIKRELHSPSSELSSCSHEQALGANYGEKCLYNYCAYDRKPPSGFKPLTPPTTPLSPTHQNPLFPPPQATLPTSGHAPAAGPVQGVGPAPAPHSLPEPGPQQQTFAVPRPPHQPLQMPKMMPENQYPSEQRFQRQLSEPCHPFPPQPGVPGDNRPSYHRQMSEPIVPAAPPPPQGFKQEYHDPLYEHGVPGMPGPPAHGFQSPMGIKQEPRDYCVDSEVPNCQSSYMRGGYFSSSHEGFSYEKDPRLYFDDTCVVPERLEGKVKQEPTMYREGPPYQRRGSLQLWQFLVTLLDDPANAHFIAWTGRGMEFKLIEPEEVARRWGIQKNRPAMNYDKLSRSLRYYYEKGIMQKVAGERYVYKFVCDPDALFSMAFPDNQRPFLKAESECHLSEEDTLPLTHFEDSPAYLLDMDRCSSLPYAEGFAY
# Procedure, shortened: as §1
# ELF3 = target: T3, ELF3 (Homo sapiens, UniProt P78545 1-371)
# T3 sequence: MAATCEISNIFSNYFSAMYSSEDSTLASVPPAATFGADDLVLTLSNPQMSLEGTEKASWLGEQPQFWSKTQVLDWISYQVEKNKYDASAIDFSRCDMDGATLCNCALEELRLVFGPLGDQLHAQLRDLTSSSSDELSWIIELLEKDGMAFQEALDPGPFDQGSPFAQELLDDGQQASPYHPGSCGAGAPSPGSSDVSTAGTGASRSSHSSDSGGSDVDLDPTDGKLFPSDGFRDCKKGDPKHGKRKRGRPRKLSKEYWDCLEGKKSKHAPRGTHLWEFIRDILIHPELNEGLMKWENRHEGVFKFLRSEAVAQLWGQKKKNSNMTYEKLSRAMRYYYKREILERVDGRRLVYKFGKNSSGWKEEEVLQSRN
# Procedure, shortened: as §1
sequence,measurement,setting,value
AGAGCT,binding signal,GABPA,"1.04 fold enrichment (6-mer frequency, TF over GST control)"
same,binding signal,EHF,"1.01 fold enrichment (6-mer frequency, TF over GST control)"
same,binding signal,SPI1,"1.01 fold enrichment (6-mer frequency, TF over GST control)"
same,binding signal,ETV5,"1.03 fold enrichment (6-mer frequency, TF over GST control)"
same,binding signal,ELF3,"1.03 fold enrichment (6-mer frequency, TF over GST control)"
